Reference: PubChem BioAssay AID504941 (Broad Institute, 2011)
The whole screen tested about 1,200 compounds, of which about 170 (14%) were called active. No rule for the calls is given here. These entries were drawn from the full list. Entries with a potency or affinity are not part of this list.

assay: twin-arginine translocation blockade, bacterial reporter – cherry-pick, set 2, plate reader, dose response (AID 504941); conditions: E. coli Tat transport reporter; series mostly up to 38 µM; activity change, negative = inhibition: at the top concentration

Activity change, negative = inhibition, inactive:
COc1ccc(-c2nc(C#N)c(NCC3CCCO3)o2)cc1OC (stereo not drawn) -5.51%
CCNc1nc(OC)nc(Oc2ccc(=O)n(-c3ccccc3)n2)n1 -15.9%
CCCCN(CCCC)C(=O)c1cn(CC)c2cc(N3CCN(C)CC3)c(F)cc2c1=O 282%
CC(C)(C)CC(=O)Nc1ccc(Nc2ccccc2)cc1 2.82%
CC(=O)Nc1cccc(-c2csc(Nc3cc(C)ccn3)n2)c1 -1.58%
Nc1ccc(S(=O)(=O)N2CCCc3ccccc32)cc1 12.9%
NC(=O)c1c(NC(=O)C(=O)N2CCOCC2)sc2c1CCC2 -18.1%
NC(=O)NC(=O)CSc1nc2sc(-c3ccccc3)cc2c(=O)n1-c1ccccc1 -2.99%
CCn1c(CCn2c3ccccc3c3ccccc32)n[nH]c1=S 11.1%
CCc1ccc(NC(=O)Nc2cc(C(=O)NCC3CCCO3)ccc2N2CC3CC(C2)c2cccc(=O)n2C3)cc1 (stereo not drawn) -5.94%
CCCN=C1N(CC)C[C@@H]2[C@@H]3C(=O)N(C)C(=O)[C@@H]3[C@](Cc3ccccc3)(C(=O)OC)N12 -26.9%
CC(NC(=O)Nc1nccs1)(C(F)(F)F)C(F)(F)F 22.2%
COc1ccc(C2C(C#N)=C(N)Oc3c2sc2nc(C)cc(C)c32)cc1 (stereo not drawn) 5.99%
COc1cc2c(cc1NC(=O)COC(=O)[C@@H](NC(=O)c1ccccc1)C(C)C)oc1ccccc12 -4.47%
Cc1cccc2c1cnn2C(=O)CCC(=O)N1CC(C)CC(C)C1 (stereo not drawn) 0.91%
CC(SCC(=O)Nc1ccc(F)cc1)c1nc2ccccc2c(=O)[nH]1 (stereo not drawn) 19.5%
O=C(c1ccco1)N1CCN(C(=O)c2ccc(CS(=O)c3ccc(F)cc3)o2)CC1 (stereo not drawn) -9.83%
Cc1nn2c(COc3ccc(NC(=O)c4ccccc4Cl)cc3)nnc2c2ccccc12 11.3%
O=C(O)c1ccc(N/N=C/c2ccc(-c3ccccc3)cc2)cc1 -7.88%
COc1cccc(CN(C(=O)Cc2c[nH]c3ccccc23)C(C(=O)NC2CCCCC2)c2ccc(C)o2)c1 (stereo not drawn) 0.794%
CCc1cccc(CC)c1NC(=S)NCC(c1cccnc1)N(C)C (stereo not drawn) 23.3%
N#Cc1cccc(C(=O)OCC(=O)NCc2ccco2)c1 26.4%
COc1ccc(-c2ccc(-c3noc(-c4ccccc4OC)n3)c(OC)n2)cc1 32.1%
CCOc1ccc(NC(=O)c2ccc(NC(=O)c3cn4c5c(c(N6CCN(C)CC6)c(F)cc5c3=O)OCC4C)cc2)cc1 (stereo not drawn) 53.8%
O=C(c1ccco1)N1CCCC(c2nc3c(nnn3Cc3ccc(F)cc3)c(=O)[nH]2)C1 (stereo not drawn) -15.7%
CCOC(=O)N1CCC(N(CCN(C)C)C(=S)Nc2ccc(Oc3ccccc3)cc2)CC1 -6.93%
Cc1noc(NS(=O)(=O)c2ccc(NC(=O)c3ccoc3C)cc2)c1C 19.6%
C=CCOc1ccccc1CN1CCC(n2nccc2NC(=O)C2CC2)CC1 -53.1%
O=C(CSc1nccn1Cc1ccccc1)NC1CCCC1 1.77%
O=C(NNC(=S)Nc1cccc(Cl)c1)c1ccccc1OC(F)F 21.6%
COc1ccc(C2CC(=O)Nc3n[nH]c(-c4ccccc4)c32)cc1OC (stereo not drawn) 23.4%
CCc1ccc(N2CC(C(=O)N3CCN(c4ccccn4)CC3)CC2=O)cc1 (stereo not drawn) 23.1%
COc1ccc(-c2nnc(Nc3ccc(CC(N)=O)cc3)c3ccccc23)cc1 -7.23%
Cc1cc(C)n(CCCNC(=O)COc2ccc([N+](=O)[O-])cc2)n1 -36.6%
CCC(=O)NC(c1ccccc1Cl)c1c(O)ccc2ccccc12 (stereo not drawn) 0.404%
COc1ccccc1NS(=O)(=O)c1cc(NC(C)=O)ccc1N1CCCCC1 1.54%
CCn1c2ccc(C)cc2c2nnc(SCCN3CCOCC3)nc21 5%
COC(=O)c1ccc(NC(=O)N2CCC(O)(c3cccnc3)CC2)cc1 9.11%
Cc1ccc(/C=C2/C(=N)N3N=C(CC(=O)N4CCCC4)SC3=NC2=O)o1 15.6%
COC(=O)c1c(NC(=O)CCN2CCOCC2)sc2c1CCCC2 1.23%
COc1ccc(CCN=C(N)NS(=O)(=O)c2cccs2)cc1 -3.98%
COc1cc(SC)ccc1C(=O)OCC(=O)NC(=O)NC(C)C -25.9%
COc1cccc(NC(=O)Nc2cnccn2)c1 -11.9%
O=C(N/C(=C/c1cccc([N+](=O)[O-])c1)C(=O)N1CCOCC1)c1ccc(Br)cc1 14.1%
Cn1cccc1CNCC(O)c1ccccc1 (stereo not drawn) -0.896%
CC1CCN(c2ccc(C(=O)NCc3ccco3)cc2[N+](=O)[O-])CC1 24%
CC(Sc1nnc(-c2ccccc2F)n1C1CC1)C(=O)NCc1ccco1 (stereo not drawn) 20.6%
N#Cc1cccc(Nc2c3c(nc4ccccc24)CCCC3)c1 31%
O=S(=O)(c1cc(Cl)cc(Cl)c1O)N1CCC2(CC1)OCCO2 -7.76%
CCS(=O)(=O)c1ccc(NC(=O)c2ccccc2Cl)c(O)c1 -5.3%
CS(=O)(=O)c1ccc(Cl)c(NC(=O)COC(=O)CCc2c[nH]c3ccccc23)c1 -2.31%
Nc1ccn(CC(=O)N2CCN(c3ccccn3)CC2)c(=O)n1 8.72%
NC(=O)c1ncn([C@@H]2O[C@H](CNCc3cccn3-c3ccncc3)[C@@H](O)[C@H]2O)n1 5.2%
O=C(NCc1ccc2c(c1)OCO2)c1c(O)c2cccc3c2n(c1=O)CCC3 -10.3%
Cc1nc(NC(=O)c2ccco2)sc1-c1csc(Nc2ccc(Cl)cc2)n1 -28.1%
Cc1ccc(SCc2noc(C(=O)NC(C)C)c2C(=O)O)cc1C 22.1%
CCCCNC(=O)NNC(=O)c1ccc(F)cc1 3.97%
O=C(O)C1C(=O)NCC1c1ccccc1 (stereo not drawn) 5.39%
Cc1ccc(C(=O)N/C(=C\c2cn(S(=O)(=O)N(C)C)c3ccccc23)C(=O)NCCCN2CCOCC2)cc1 -3.49%
COc1ccc(Nc2nc(NCCO)nc(OC)n2)cc1 12.2%
CCOC(=O)CC(NC(=O)c1cccc2c1C(=O)N(Cc1cccnc1)C2)c1ccc(OCC)c(OC)c1 (stereo not drawn) 22.5%
OC1(c2ccccc2Cl)NN=C2CCCCCN21 (stereo not drawn) 2.37%
Cc1nc2ccccn2c1/C(O)=C1\C(=O)C(=O)N(CCN(C)C)C1c1ccco1 (stereo not drawn) -13.9%
COc1ccccc1N1C(=NC(=O)CCc2ccccc2)SC2CS(=O)(=O)CC21 (stereo not drawn) 1.05%
CCNc1c(NS(=O)(=O)c2ccc(OC)cc2)c(=O)oc2ccccc12 48%
COc1ccc(Cc2nnc(NS(=O)(=O)c3ccc(Cl)cc3)s2)cc1OC -17.9%
Oc1ccc(/C=N/Nc2ccccc2)cc1 6.32%
CC(C)c1nnc(NC(=O)CCS(=O)(=O)Cc2ccccc2)s1 21.5%
CC(=O)NS(=O)(=O)c1ccc(NC(=O)c2cc(-c3cccs3)nc3ccccc23)cc1 5.92%
O=C(Cn1ccc(C(F)(F)F)n1)Nc1ccc(S(=O)(=O)NCc2ccco2)cc1 11.5%
CCC(C)n1nccc1NC(=O)C(C)Cl (stereo not drawn) -9.12%
O=C(Nc1cccc(-c2nc3cccnc3s2)c1)C1c2ccccc2Oc2ccccc21 21.1%
Nc1cc(OC(=O)c2ccc(F)cc2)nn1S(=O)(=O)c1ccc(F)cc1 -2.53%
CC(C)(C)n1nnnc1C(c1cc2cc3c(cc2[nH]c1=O)OCCO3)N1CCSCC1 (stereo not drawn) 8.61%
Cc1cc(C(C#N)c2ccccc2F)n2ncnc2n1 (stereo not drawn) -3.6%
C=CCc1c(C)nc(C)nc1N/N=C/c1ccc(N(C)C)cc1 3.93%
COc1ccc(S(=O)(=O)N(C)c2ccc(C(=O)N3CCOCC3)cc2)cc1 -2.72%
CCCCOc1ccc(C2CC(=O)N(C)C2=O)cc1 (stereo not drawn) 15.5%
CC[C@H]1OC(=O)[C@H](C)[C@@H](O[C@H]2C[C@@](C)(OC)[C@@H](O)[C@H](C)O2)[C@H](C)[C@@H](O[C@@H]2O[C@H](C)C[C@H](N(C)C)[C@H]2O)[C@](C)(OC)C[C@@H](C)C(=O)[C@H](C)[C@@H](O)[C@]1(C)O 21.8%
NC(=O)c1ccccc1NC(=O)COc1ccc2c(c1)OCO2 -15.4%
CCCN(Cc1ccccc1)C(=S)Nc1ccc(SC(F)F)cc1 -28.4%
c1ccc2c(OCCCN3CCCCCC3)cccc2c1 11.3%
CC(C)(C)OC(=O)N[C@@H](Cc1ccccc1)[C@H](O)c1ccco1 -13%
C[C@H](NC(=O)c1nc[nH]c1C(=O)NCc1ccc(CNC(=O)OC(C)(C)C)cc1)c1ccccc1 -35%
Cc1ccccc1-c1nc(CN2CCC(C(=O)O)CC2)c(C)o1 -19.8%
CC(O/N=C/c1ccc(OC(F)F)cc1)C(=O)Nc1cccc(S(=O)(=O)N2CCOCC2)c1 (stereo not drawn) 10.4%
Fc1ccc(-n2c(-c3ccc4ccccc4n3)n[nH]c2=S)cc1Cl 28.2%
Nc1nc(CN2CCCCC2)cs1 18.1%
CCCn1c2c(c(=N)c3c1CCC3)CCCC2 8.27%
COc1ccc(C2OC(=O)CC2C(=O)NCc2ccc(F)cc2)cc1OC (stereo not drawn) 4.42%
Cc1ccc2oc3c(c(=O)c2c1)C(c1cccs1)N(CCCN(C)C)C3=O (stereo not drawn) -22.4%
CC(=O)N1CCN(c2cc3c(cc2F)c(=O)c(C(=O)O)cn3C2CC2)CC1 408%
CC(C)C[C@@H](CN1CCC[C@@H]1CN1C(=O)C(=O)NC[C@@H]1Cc1ccccc1)N1C[C@H](Cc2ccc(O)cc2)N(CC2CCCCC2)C(=O)C1=O -8.76%
CCCC(=O)c1c[nH]c(C(=O)N2CCOCC2)c1 -22.5%
CCC(=NCCc1ccc(OC)c(OC)c1)C1=C(O)CC(C)(C)CC1=O -14.1%
N#Cc1nc(-c2ccccc2Cl)oc1N1CCN(C(=O)c2ccco2)CC1 -6.45%
O=C(NNc1ncnc2c1cnn2-c1ccccc1)c1cccs1 2.73%
C1=C(CCNc2ncnc3c2cnn3-c2ccccc2)CCCC1 -9.98%
COc1cccc(C(=O)N(CN2CCCC2=O)c2cccc(Cl)c2)c1OC 2.99%
O=C(Nc1ccc(Cl)c(C(F)(F)F)c1)NC1CC2CCCC(C1)N2C1CC1 (stereo not drawn) 16.9%
CCOc1ncccc1C(=O)N(CC)CC(=O)Nc1ccc(NC(C)=O)cc1 9.92%
CCCCN(C)CCn1c(=S)[nH]c2ncccc2c1=O -6.89%
CN(C(=O)COC(=O)c1cccc(S(=O)(=O)N2CCOCC2)c1)C1CCS(=O)(=O)C1 (stereo not drawn) 6.11%
